Assay results published in PubChem BioAssay.
Values joined by “and” are separate entries in the source; they are usually repeats but may differ in a detail not shown here. Equal values may be shown once. Results filed as inconclusive are left out. Active and inactive are the calls of the source. Unless noted, no rule for the calls is given here.

Experiments:
[1] = viability loss in pontine glioma line – cell-based, SU-DIPG-XVII, MIPE5.0, CellTiter-Glo, qHTS, dose response (AID 1347060; cut-off not given, nearly all actives have AC50 up to about 26 µM;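 as to AC50: cells exposed to compound for 48 hours before viability readout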); details: CellTiter-Glo ATP luminescence
[2] = viability loss in pontine glioma line – cell-based, JHH-DIPG-1, MIPE4.0, CellTiter-Glo, qHTS, dose response (AID 1347062; cut-off not given, nearly all actives have AC50 up to about 27 µM;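 as to AC50: cells exposed to compound for two days before readout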); details: JHH-DIPG-1 viability, CellTiter-Glo ATP luminescence
[3] = viability loss in pontine glioma line – cell-based, SU-DIPG-IV, MIPE4.0, CellTiter-Glo, qHTS, dose response (AID 1347063; cut-off not given, nearly all actives have AC50 up to about 30 µM;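 also: compound exposure lasted 48 hours before the viability readout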); details: CellTiter-Glo ATP luminescence
[4] = viability loss in pontine glioma line – cell-based, SU-DIPG-XIII, MIPE5.0, CellTiter-Glo, qHTS, dose response (AID 1347064; cut-off not given, nearly all actives have AC50 up to about 23 µM;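 as to AC50: cells exposed to compound for 48 hours before the viability read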); details: CellTiter-Glo ATP luminescence
[5] = growth inhibition of DIPG cells – cell-based, MIPE5.0 library, qHTS (AID 1347068; cut-off not given, nearly all actives have IC50 up to about 30 µM;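 as to IC50: cells exposed to compound for 48 hours before viability readout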); details: SU-DIPG-XXV viability
[6] = compounds altering HSF1 focus formation in cells – imaging, Selleck Cancer Library (AID 1347162; in the data active = plate-normalised HSF1 focus index below about 0.46); details: human cells, HSF1 nuclear foci imaging, at 10 µM; SSMD: measured here: HSF1 foci SSMD mean; cell count: measured here: cell number; plate-normalised HSF1 focus index: stronger effect = lower value
[7] = signal quenchers or enhancers, Cy5 substrate/SSB – biochemical, NIH Clinical Collection, E. coli SSB, artefact control for HCV NS3 helicase inhibitor project (AID 743268); details: Cy5-oligo bound E. coli SSB, fluorescence interference
[8] = test system: Hepatitis C virus NS3 helicase; experiment: blockers of NS3h binding to DNA – biochemical, fluorescence polarization, NIH Clinical Collection, primary screen (AID 743270); details: NS3 helicase binding to Cy5-dT15 DNA, stronger effect = higher value, concentration not given here
[9] = biological target: Single-stranded DNA-binding protein (Escherichia coli (strain K12)) (UniProt P0AGE0); experiment: SSB-ssDNA binding inhibitors – biochemical, fluorescence polarization, NIH Clinical Collection, counter-screen for HCV NS3 helicase inhibitor project (AID 743271; in the data active = inhibition above about 28%); details: E. coli SSB-DNA binding, stronger effect = higher value, concentration not given here
[10] = compounds distorting NS3 helicase fluorescence signal – biochemical, NIH Clinical Collection, artefact control for HCV NS3 helicase inhibitor project (AID 743272); details: fluorescence interference counterscreen, HCV NS3 helicase assay; stronger effect = lower value;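 also: HCV NS3 helicase with a Cy5 labelled single stranded DNA probe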
[11] = test system: F380Y/beta4; experiment: BK channel mutant inhibitors and activators – cell-based, U2OS BacMam, thallium flux, beta subunits, selectivity assay, profiling panel (AID 1259406;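 active = thallium flux through the channel raised or lowered by more than 3 SD from vehicle-only wells, actives on both sides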;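 also: initial slope of Thallos dye fluorescence rise after thallium is added; log ratio against the mean of 0.3% DMSO vehicle wells on the same plate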); details: U2OS BacMam BK variants, at 30 µM
[12] = biological target: Calcium-activated potassium channel subunit alpha-1 (Homo sapiens) + Leucine-rich repeat-containing protein 26 (Homo sapiens) (UniProt Q12791+Q2I0M4); experiment: as above; details: U2OS BacMam BK variants, F380Y/Slo1WT/gamma1, at 30 µM
[13] = test system: R275C/beta4; experiment: as above; details: U2OS BacMam BK variants, at 30 µM
[14] = test system: Neuropilin-2 / VEGF-C interaction (human); experiment: small molecules blocking Neuropilin-2/VEGF-C interaction – biochemical, microplate binding format, z-score (AID 743281); details: microplate NRP2/VEGF-C binding assay; stronger effect = lower value
[15] = viability loss in pontine glioma line – cell-based, SU-DIPG-XIII, MIPE4.0, CellTiter-Glo, qHTS, dose response (AID 1347061; cut-off not given, nearly all actives have AC50 up to about 37 µM;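 also: cells exposed to compound for 48 hours before readout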); details: CellTiter-Glo ATP luminescence
[16] = growth inhibition of DIPG cells – cell-based, MIPE4.0 library, CellTiter-Glo luminescence, qHTS (AID 1347066; cut-off not given, nearly all actives have AC50 up to about 30 µM;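 also: cells exposed to compound for 48 hours before readout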); details: SU-DIPG-VI viability, CellTiter-Glo ATP luminescence
[17] = test system: Aerobactin synthetase IucA (Klebsiella pneumoniae); experiment: inhibition of K. pneumoniae IucA enzyme – biochemical, Tocris library, absorbance (AID 1345561); details: purified IucA enzyme assay, absorbance (OD) read-out; stronger effect = lower value;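 tested at 8 µM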;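 also: 100% = enzyme without compound and 0% = no enzyme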
[18] = viability loss in pontine glioma line – cell-based, SU-DIPG-XXV, MIPE5.0, CellTiter-Glo, qHTS, dose response (AID 1347065; cut-off not given, nearly all actives have AC50 up to about 26 µM;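 also: cells exposed to compound for 48 hours before ATP readout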); details: CellTiter-Glo ATP luminescence
[19] = JHH-DIPG-1 glioma cell viability, MIPE5.0 library, CellTiter-Glo luminescence, qHTS (AID 1347067; cut-off not given, nearly all actives have AC50 up to about 26 µM;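 also: cells exposed to compound for 48 hours before readout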); details: JHH-DIPG-1 glioma viability, CellTiter-Glo ATP luminescence
[20] = growth inhibition, single agents and combos, ICB984, cell-based, cisplatin or BGB combos, synergistic combos for chromothripsis tumors (AID 1671451); details: ICB984 medulloblastoma cells, drug combinations, stronger effect = higher value;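 also: cells exposed for 96 hours before readout; 0% = vehicle DMSO and 100% = killing by high DMSO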

Calcium-activated potassium channel subunit alpha-1 (Homo sapiens) + Leucine-rich repeat-containing protein 26 (Homo sapiens), sequence (Q2I0M4 whole entry, looked up, one chain of several): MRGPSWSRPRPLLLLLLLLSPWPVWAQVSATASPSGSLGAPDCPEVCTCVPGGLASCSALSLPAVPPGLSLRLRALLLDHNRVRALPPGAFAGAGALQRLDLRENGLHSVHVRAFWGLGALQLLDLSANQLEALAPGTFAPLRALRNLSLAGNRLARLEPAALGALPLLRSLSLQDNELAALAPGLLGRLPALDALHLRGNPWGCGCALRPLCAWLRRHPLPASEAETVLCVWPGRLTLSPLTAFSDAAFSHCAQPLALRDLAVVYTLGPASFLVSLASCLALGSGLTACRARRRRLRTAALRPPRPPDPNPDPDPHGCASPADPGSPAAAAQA

N[C@@H](Cc1ccc(N(CCCl)CCCl)cc1)C(=O)O
7340: cell count [6]
inactive: plate-normalised HSF1 focus index [6] 1.09
active: AC50 [1] 4170 nM | AC50 [2] 23500 nM | AC50 [3] 13200 nM | AC50 [4] 18600 nM | IC50 [5] 29500 nM
1.42: SSMD [6]

CC(C)N(CCC(C(N)=O)(c1ccccc1)c1ccccn1)C(C)C (configuration not stated)
active: fluorescence ratio [7] 0.1
inactive: inhibition [8] -3.18% | inhibition [9] -3.53% | fluorescence ratio [10] 1.04 | log fold change Tl+ flux [11] 0.017 | log fold change Tl+ flux [12] 0.0168 | log fold change Tl+ flux [13] -0.0304

COc1ccc(C(CN(C)C)C2(O)CCCCC2)cc1 (configuration not stated)
inactive: fluorescence ratio [7] 1.07 | inhibition [8] -2.77% | inhibition [9] 1.44% | fluorescence ratio [10] 0.93 | z-score [14] 0.57 | outcome [15] | outcome [2] | outcome [3] | outcome [16] | log fold change Tl+ flux [11] 0.00869 | log fold change Tl+ flux [12] -0.00535 | log fold change Tl+ flux [13] 0.0192

C[C@@H]1CC[C@H]2[C@@H](C)C(=O)O[C@@H]3O[C@@]4(C)CC[C@@H]1[C@]32OO4
inactive: remaining activity [17] 94.3% | outcome [1] | outcome [15] | outcome [2] | outcome [18] | outcome [16] | outcome [19] | outcome [5]

N[C@@H]1C[C@H]1c1ccccc1
inactive: remaining activity [17] 124% | outcome [1] | outcome [15] | outcome [2] | outcome [3] | outcome [4] | outcome [18] | outcome [16] | outcome [19] | outcome [5]

C[C@@H]1O[C@@H](O[C@H]2C[C@@H](O)[C@]3(CO)[C@H]4[C@H](O)C[C@]5(C)[C@@H](C6=CC(=O)OC6)CC[C@]5(O)[C@@H]4CC[C@]3(O)C2)[C@H](O)[C@H](O)[C@H]1O
active: AC50 [1] 52.5 nM | AC50 [15] 13.2 nM | AC50 [2] 6.62 nM | AC50 [3] 14.8 nM | AC50 [18] 93.4 nM | AC50 [16] 29.6 nM | AC50 [19] 18.6 nM

C=C(C)[C@H]1CN[C@H](C(=O)O)[C@H]1CC(=O)O
inactive: remaining activity [17] 116%

NC1=NC(=O)C(c2ccccc2)O1 (configuration not stated)
inactive: fluorescence ratio [7] 1.02 | inhibition [8] 2.77% | inhibition [9] 1.44% | fluorescence ratio [10] 0.93 | z-score [14] -1.08 | log fold change Tl+ flux [11] 0.00709 | log fold change Tl+ flux [12] -0.0447 | log fold change Tl+ flux [13] -0.0245

CC[C@@H](CO)NC(=O)[C@@H]1C=C2c3cccc4c3c(cn4C)C[C@H]2N(C)C1
inactive: remaining activity [17] 121%

O=C(O)C(Cl)Cl
inactive: fluorescence ratio [7] 0.97 | inhibition [8] -0.4% | inhibition [9] 0.67% | fluorescence ratio [10] 0.96 | z-score [14] 0.208 | remaining activity [17] 99.4% | log fold change Tl+ flux [11] -0.0155 | log fold change Tl+ flux [12] -0.0139 | log fold change Tl+ flux [13] -0.0167

C[N+]1(CCC(C(N)=O)(c2ccccc2)c2ccccc2)CCCCC1
inactive: fluorescence ratio [7] 1.01 | inhibition [8] -1.98% | inhibition [9] -0.1% | fluorescence ratio [10] 0.95 | z-score [14] -0.188 | log fold change Tl+ flux [11] -0.00383 | log fold change Tl+ flux [12] 0.0152 | log fold change Tl+ flux [13] -0.0252

COc1ccc(C(=O)N2CCCC2=O)cc1
inactive: remaining activity [17] 97.7% | outcome [1] | outcome [15] | outcome [2] | outcome [3] | outcome [18] | outcome [16] | outcome [19] | outcome [5]

C#CCN(C)[C@H](C)Cc1ccccc1
inactive: fluorescence ratio [7] 0.95 and 0.99 | inhibition [8] -5.15% and -7.73% | inhibition [9] 2.21% and -4.29% | fluorescence ratio [10] 0.9 and 0.99 | z-score [14] -0.865 | outcome [1] | outcome [15] | outcome [2] | outcome [3] | outcome [4] | outcome [18] | outcome [19] | outcome [5] | log fold change Tl+ flux [11] 0.0201 | log fold change Tl+ flux [12] 0.000386 | log fold change Tl+ flux [13] -0.0396

CCOC(=O)c1cncn1C(C)c1ccccc1 (configuration not stated)
inactive: log fold change Tl+ flux [11] 0.0301 | log fold change Tl+ flux [12] -0.00742 | log fold change Tl+ flux [13] -0.000383

c1ccc2c(c1)OCC(C1=NCCN1)O2 (configuration not stated)
inactive: remaining activity [17] 99.1%

NC(=O)OCCCc1ccccc1
inactive: fluorescence ratio [7] 1.07 | inhibition [8] 0.4% | inhibition [9] -1.64% | fluorescence ratio [10] 1.03 | z-score [14] -0.636 | log fold change Tl+ flux [11] 0.0583 | log fold change Tl+ flux [12] -0.0246 | log fold change Tl+ flux [13] -0.0265

O=P1(NCCCl)OCCCN1CCCl (configuration not stated)
-32.7% and -24.5%: inhibition ([20]; BGB IC40 combo, at 0.005 µM)
-28.2% and -28.3%: inhibition ([20]; cisplatin combo, at 0.5 µM)
-4.87% and -19.5%: inhibition ([20]; BGB IC20 combo, at 0.005 µM)
-4.46% and 4.1%: inhibition ([20]; measured here: 5 uM single agent, at 5 µM)
inactive: outcome [1] | outcome [15] | outcome [2] | outcome [4] | outcome [18] | outcome [16] | outcome [19] | outcome [5] | inhibition ([20]; at 0.5 µM) -22% and -43%
-25.4% and -42.1%: inhibition ([20]; BGB IC40 combo, at 0.05 µM)
-18% and -28.2%: inhibition ([20]; cisplatin combo, at 5 µM)
-25.4% and -47.2%: inhibition ([20]; cisplatin combo, at 0.05 µM)
